# According to PubChem BioAssay (NCI):
# “And” between values parts separate entries of the source, which are not always exact repeats. Identical values can stand only once. The panel holds about 83,000 compounds, 20% with a hit somewhere; the sample as a whole holds those more often.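 Values shown are percent growth following 48 h exposure of cells in 96-well plates to a single concentration of compound; below 10 was considered active.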 Some compounds were tested as several samples or in several runs, with calls that do not always agree. The source made the active and inactive calls.
# Columns and labels:
# Test in all cases: NCI-60 one-dose screen, 48 h (100 = growth as untreated, 0 = no growth, -100 = all killed)
# Settings in all cases: 10 µM unless noted
# DU-145 prostate = tested on: DU-145 prostate
# K-562 leukemia = tested on: K-562 leukemia
# MALME-3M melanoma = tested on: MALME-3M melanoma
# MDA-MB-231 breast = tested on: MDA-MB-231 breast
# RXF 393 renal = tested on: RXF 393 renal
# SF-268 CNS = tested on: SF-268 CNS
# SF-295 CNS = tested on: SF-295 CNS
# SF-539 CNS = tested on: SF-539 CNS
# UACC-257 melanoma = tested on: UACC-257 melanoma
# M14 melanoma = tested on: M14 melanoma
# HCT-15 colon = tested on: HCT-15 colon
# HT29 colon = tested on: HT29 colon
# SNB-75 CNS = tested on: SNB-75 CNS
# SNB-19 CNS = tested on: SNB-19 CNS
# U251 CNS = tested on: U251 CNS
# PC-3 prostate = tested on: PC-3 prostate
# SK-MEL-5 melanoma = tested on: SK-MEL-5 melanoma
# UACC-62 melanoma = tested on: UACC-62 melanoma
# LOX IMVI melanoma = tested on: LOX IMVI melanoma
# SK-MEL-28 melanoma = tested on: SK-MEL-28 melanoma
Compound,growth (DU-145 prostate),growth (K-562 leukemia),growth (MALME-3M melanoma),growth (MDA-MB-231 breast),growth (RXF 393 renal),growth (SF-268 CNS),growth (SF-295 CNS),growth (SF-539 CNS),growth (UACC-257 melanoma),growth (M14 melanoma),growth (HCT-15 colon),growth (HT29 colon),growth (SNB-75 CNS),growth (SNB-19 CNS),growth (U251 CNS),growth (PC-3 prostate),growth (SK-MEL-5 melanoma),growth (UACC-62 melanoma),growth (LOX IMVI melanoma),growth (SK-MEL-28 melanoma)
CC1(C)[C@@H](OC(=O)CCC(=O)O)CC[C@]2(C)[C@H]3C(=O)C=C4[C@@H]5C[C@@](C)(C(=O)O)CC[C@]5(C)CC[C@@]4(C)[C@]3(C)CC[C@@H]12,101% (inactive) and -1.77% (active),92.3% (inactive) and 5.05% (active),108% (inactive) and -65.4% (active),110% (inactive) and -5.44% (active),125% (inactive) and -88.8% (active),96.1% (inactive) and -27% (active),106% (inactive) and -51.1% (active),99.9% (inactive) and -73% (active),99.2% (inactive) and -46.5% (active),103% (inactive) and -12.8% (active),101% (inactive) and -39.6% (active),103% (inactive) and -8.67% (active),-68.7% (active),102% (inactive) and -3.23% (active),110% (inactive) and -91.2% (active),103% (inactive) and -28.4% (active),105% (inactive) and -82.7% (active),106% (inactive) and -80% (active),104% (inactive) and -50.8% (active),105% (inactive) and -66% (active)
OC1CCC(Oc2cccc3cnc(Nc4ccc5nc[nH]c5c4)nc23)CC1 (stereo not given),13.2% (inactive) and 48% (inactive),9.4% (active) and 54% (inactive),-8.81% (active) and 86.7% (inactive),2.87% (active) and 44.5% (inactive),-16.8% (active) and 23% (inactive),1.49% (active) and 45.4% (inactive),13.1% (inactive) and 62.2% (inactive),-34.1% (active) and 32% (inactive),-24.7% (active) and 44.8% (inactive),-9.41% (active) and 49.1% (inactive),5.3% (active) and 81% (inactive),2.98% (active) and 46% (inactive),-22.7% (active) and 37.5% (inactive),9.42% (active) and 41.1% (inactive),3.2% (active) and 27.7% (inactive),3.19% (active) and 35.5% (inactive),-6.41% (active) and 47.6% (inactive),-4.06% (active) and 46.2% (inactive),6.32% (active) and 39.2% (inactive),5.62% (active) and 66.4% (inactive)
OCCN1CCN(CCO)CC1,117% (inactive) and 111% (inactive) and 123% (inactive),96.3% (inactive) and 100% (inactive) and 104% (inactive),105% (inactive) and 97.4% (inactive) and 107% (inactive),106% (inactive) and 107% (inactive) and 114% (inactive),114% (inactive) and 95.6% (inactive) and 120% (inactive),107% (inactive) and 101% (inactive) and 105% (inactive),94.9% (inactive) and 82.6% (inactive) and 110% (inactive),105% (inactive) and 91.1% (inactive) and 106% (inactive),117% (inactive),102% (inactive) and 91.1% (inactive) and 103% (inactive),102% (inactive) and 101% (inactive) and 107% (inactive),108% (inactive) and 101% (inactive) and 110% (inactive),111% (inactive) and 83.4% (inactive) and 96.1% (inactive),99.2% (inactive) and 113% (inactive),95.7% (inactive) and 98% (inactive) and 105% (inactive),91.7% (inactive) and 99.9% (inactive) and 96.2% (inactive),102% (inactive) and 92% (inactive) and 115% (inactive),99.5% (inactive) and 92.6% (inactive) and 109% (inactive),92.9% (inactive) and 93.2% (inactive) and 111% (inactive),33.7% (inactive) and 104% (inactive) and 106% (inactive)
O=C(O)C1C2C=CC(C2)C1C(=O)O (stereo not given),113% (inactive) and 33% (inactive) and 117% (inactive),107% (inactive) and 21.5% (inactive) and 95.5% (inactive),109% (inactive) and 70% (inactive),101% (inactive) and 66.9% (inactive) and 124% (inactive),116% (inactive) and 38.8% (inactive) and 96.9% (inactive),115% (inactive) and 38.7% (inactive) and 105% (inactive),101% (inactive) and 9.77% (active),113% (inactive) and 27.8% (inactive) and 99.6% (inactive),99.8% (inactive) and 35.6% (inactive) and 97.9% (inactive),115% (inactive) and 39.1% (inactive) and 105% (inactive),106% (inactive) and 101% (inactive),94.3% (inactive) and 14.4% (inactive) and 104% (inactive),102% (inactive) and 61.9% (inactive) and 89% (inactive),99.2% (inactive) and 51.6% (inactive) and 113% (inactive),105% (inactive) and 19.7% (inactive) and 98.8% (inactive),93.6% (inactive) and 17.4% (inactive) and 98.1% (inactive),103% (inactive) and 23.6% (inactive) and 98.5% (inactive),89.8% (inactive) and 26.8% (inactive) and 104% (inactive),109% (inactive) and 16.9% (inactive) and 104% (inactive),105% (inactive) and 49.8% (inactive) and 109% (inactive)
CC(=O)NC(Cc1ccccc1)C(=O)Oc1ccc2ccccc2c1 (stereo not given),107% (inactive) and 109% (inactive),106% (inactive) and 113% (inactive),109% (inactive),104% (inactive) and 103% (inactive),113% (inactive) and 115% (inactive),100% (inactive),113% (inactive),91.6% (inactive) and 90% (inactive),104% (inactive) and 116% (inactive),109% (inactive) and 118% (inactive),87.4% (inactive) and 102% (inactive),114% (inactive) and 96.4% (inactive),84.3% (inactive) and 78.1% (inactive),113% (inactive),97.7% (inactive) and 102% (inactive),85.5% (inactive) and 90.6% (inactive),101% (inactive),98.8% (inactive) and 99.8% (inactive),84.9% (inactive) and 87.7% (inactive),117% (inactive) and 105% (inactive)
CCN(CC)CCNc1ccc(C)c2sc3ccccc3c(=O)c12 (tested in a mixture with another compound),36% (inactive) and 39.4% (inactive),0.322% (active) and 13.3% (inactive),30.9% (inactive) and 48.2% (inactive),18.3% (inactive) and 24.8% (inactive),-9.22% (active) and 16.4% (inactive),36.2% (inactive) and 24.3% (inactive),35.4% (inactive) and 40.9% (inactive),38.6% (inactive) and 32% (inactive),-52.9% (active) and -51.9% (active),-50.9% (active) and -40.5% (active),14.5% (inactive) and 14.2% (inactive),1.12% (active) and 10.8% (inactive),25.6% (inactive) and 51% (inactive),41.1% (inactive) and 26.3% (inactive),18.4% (inactive) and 15.1% (inactive),50.4% (inactive) and 35.3% (inactive),-85.6% (active) and -91.5% (active),-68.8% (active) and -47.5% (active),-17% (active) and -40.3% (active),-3.67% (active) and -6.09% (active)
CO/N=C/C=C\C(=O)N/C=C/C[C@H]1/C=C/[C@H](O)/C=C\C=C\c2cccc(O)c2C(=O)O1,55.6% (inactive) and 40% (inactive),4.46% (active) and 2.94% (active),59.8% (inactive) and 22.5% (inactive),27.3% (inactive) and 41.9% (inactive),51% (inactive) and 55.5% (inactive),45.5% (inactive) and 31.9% (inactive),-36.9% (active) and -43.7% (active),21% (inactive) and 4.04% (active),-16.7% (active) and 21.8% (inactive),-13.4% (active) and -41% (active),11.9% (inactive) and 16.7% (inactive),9.82% (active) and 7.92% (active),25.2% (inactive) and -14.6% (active),68.3% (inactive) and 56.7% (inactive),33.3% (inactive) and 32.2% (inactive),37.5% (inactive) and 25.3% (inactive),-70.6% (active) and -68.6% (active),-1.1% (active) and -43.6% (active),-45.7% (active) and -73.7% (active),32.1% (inactive)
